In all, about 96,000 compounds went through this assay and about 19,000 (20%) were called active. Not all results are given here. Values without a mark were called inactive.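 Rule for the calls: active = blocking of liver enzyme CYP2C9 beyond about 50% at 5 µM (limit read from the data); inactive = the rest.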
These molecules were tested against Cytochrome P450 2C9 (Homo sapiens) (UniProt P11712) (assay: blockers of cytochrome P450 2C9 activity – biochemical, luminescence, ADME assay, primary screen (AID 777)). Details: CYP2C9 Supersomes, luciferin-H conversion, at 5 µM, active compounds read high.
Cytochrome P450 2C9 (Homo sapiens), sequence (P11712 whole entry, looked up): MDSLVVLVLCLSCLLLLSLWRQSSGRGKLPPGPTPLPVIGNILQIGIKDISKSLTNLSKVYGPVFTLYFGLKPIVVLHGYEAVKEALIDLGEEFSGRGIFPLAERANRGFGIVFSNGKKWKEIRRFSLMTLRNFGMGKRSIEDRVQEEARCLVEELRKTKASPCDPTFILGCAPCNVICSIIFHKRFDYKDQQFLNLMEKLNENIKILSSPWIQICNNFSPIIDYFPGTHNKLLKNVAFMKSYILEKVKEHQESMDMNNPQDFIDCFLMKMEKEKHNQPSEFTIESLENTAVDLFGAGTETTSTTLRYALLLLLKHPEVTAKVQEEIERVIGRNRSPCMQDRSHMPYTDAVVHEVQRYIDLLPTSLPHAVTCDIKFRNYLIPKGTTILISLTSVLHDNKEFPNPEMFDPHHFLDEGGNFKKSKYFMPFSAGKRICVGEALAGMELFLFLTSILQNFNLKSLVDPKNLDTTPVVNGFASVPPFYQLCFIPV

First: CCCCN=C(N)/C(C(=O)OCC)=C(\O)c1ccc(OC)cc1
Second: CCCCOc1ccc(C(C)(O)CCN2CCOCC2)cc1 (configuration not stated)
The inhibition of the first is higher: 20.5% for the first, -4.9% for the second.

First: CCC(=O)Nc1ccc2c(c1)nc(CCN1CCN(C)CC1)n2C
Second: CC(C)C(=O)OCC(=O)Nc1ccc2c(c1)CCC2
The inhibition of the first is higher: 0.1% for the first, -0.6% for the second.

Compared with Cc1cc(C)n2nc(C(=O)NC(C)(C)C)nc2n1, CC(=O)NC(C)(C)C1CC=C(C)/C(=N\O)C1 (configuration not stated) is higher in inhibition: -10.2% for the first, -8.6% for the second.

Compared with Cc1ccc(C(C)C)c(OCc2nnc(SCC(=O)Nc3nccs3)n2C)c1, CCCCOC(=O)Nc1sc2nc(C)cc(C)c2c1-n1cccc1 is higher in inhibition: 3.8% for the first, 37.4% for the second.

First: CCn1c2c(c3ccc(OC)cc31)CCCC2=O
Second: Cc1ccc2nc3n(c(=O)c2c1)CCC3
The inhibition of the first is higher: 41.1% for the first, 21% for the second.

Compared with Cn1c(=O)c2c(SCC(=O)N3CCOCC3)nc(C3CC3)nc2n(C)c1=O, Cn1c(=NC(=O)CSCC(=O)N2CCOCC2)sc2ccccc21 is lower in inhibition: 8.1% for the first, -13.1% for the second.

Compared with Cc1c(C)c2cc3c4c(oc3c(C)c2oc1=O)CCCC4, CC1(C)CN=C(N2CCN(c3ncnc4sc5c(c34)CCCC5)CC2)S1 is higher in inhibition: 9.6% for the first, 39.4% for the second.

First: O=S1(=O)CC(NCc2ccccc2)C(Nc2ccc(Cl)cc2)C1 (configuration not stated)
Second: O=C(CSc1ncccn1)NC(=O)NCc1ccccc1
The inhibition of the first is higher: 27.4% for the first, 5.8% for the second.

First: Cc1ccn2cc(-c3nonc3C)cc2c1
Second: COc1ccc(C2=Nc3cc(C)ccc3OC2)cc1
The inhibition of the first is lower: 15.3% for the first, 19.1% for the second.

Compared with O=C(Nc1ncc2c(n1)CC(c1ccco1)CC2=O)c1ccc(Cl)cc1 (configuration not stated), CCN(c1ccccc1)S(=O)(=O)c1ccc(C(=O)Nc2nccs2)cc1 is lower in inhibition: 31.2% for the first, 23.3% for the second.

Going from C=CCn1c(SCc2csc(C)n2)nc2scc(-c3ccc(C)o3)c2c1=O to Cc1nc2c(-c3ccccc3)c(C)[nH]n2c(=O)c1Cl, the inhibition falls from 48% to 43.9%.

Compared with COc1ccc(S(=O)(=O)N(C)CC(=O)Nc2ccc3c(c2)OCCO3)cc1OC, COc1ccc(CNc2ccc3c(c2)CCC3)cc1OC is lower in inhibition: 27.4% for the first, 7.2% for the second.

Compared with CCC(=NC1CC(C)(C)NC(C)(C)C1)C1=C(O)CC(C)(C)CC1=O, CCc1c(O)nc(SCC(=O)N2CCCCC2)n(-c2ccccc2C)c1=O is lower in inhibition: 13.4% for the first, 4.6% for the second.

Going from Cc1cc(C)c2c(-n3cccc3)c(NC(=O)OCc3ccccc3)sc2n1 to O=C(CSc1nnc(-c2c[nH]c3ccccc23)o1)c1ccccc1, the inhibition rises from 13.2% to 18.1%.

Compared with Cc1ccc(S(=O)(=O)n2cnc3ccccc32)c(C)c1, Cc1cccc(C)c1-n1c(C)cc(/C=C2\C(=O)NN(c3ccccc3)C2=O)c1C is higher in inhibition: -7.6% for the first, 41.5% for the second.

Compared with O=C(CN1C(=O)C2C3C=CC(C3)C2C1=O)NCCc1ccccc1Cl (configuration not stated), CCOC(=O)C1CCN(C(=O)Cc2c(C(=O)O)[nH]c3ccccc23)CC1 is lower in inhibition: 17.1% for the first, 5.4% for the second.

First: COc1ccc(OC)c(CNC(=O)C2CCCN(c3nc4ccccc4o3)C2)c1 (configuration not stated)
Second: COc1ccc(CCn2nnnc2C(c2ccccc2)N2CCN(C)CC2)cc1OC (configuration not stated)
The inhibition of the first is higher: 44.8% for the first, -6% for the second.

First: Cc1ccc(C(c2sc3nc(C)nn3c2O)N2CCN(c3ccccc3)CC2)cc1 (configuration not stated)
Second: CCOc1ccc(C2C(C(=O)O)c3ccccc3C(=O)N2CCN2CCOCC2)cc1 (configuration not stated)
The inhibition of the first is higher: 36% for the first, -15.8% for the second.

Compared with Cc1ccc(SCCC(=O)OCC(=O)Nc2ncc(Cl)cc2Cl)cc1, CN(c1ccc(C(=O)NCCC2=CCCCC2)cc1)S(C)(=O)=O is lower in inhibition: 37.2% for the first, -11.3% for the second.

Going from CCCCN=C1N/C(=C\c2ccco2)C(=O)N1c1ccccc1 to O=S(=O)(c1ccc(Sc2nnc3ccccn23)nc1)N1CCOCC1, the inhibition falls from 2.2% to -4.9%.

With O=C(CN(c1ccc2c(c1)OCCO2)S(=O)(=O)c1ccccc1)Nc1ccc2c(c1)OCO2 the inhibition was 92.2% (active).
With COc1ccc(CC(=O)Nc2ccc3c(c2)CCC3)cc1S(=O)(=O)N1CCOCC1 the inhibition was 59.8% (active).
In the case of COC(=O)Nc1sc2nc(C)cc(C)c2c1-n1cccc1, the inhibition is reported as 55.1% (active).
Cc1cc(C)c2c(-n3cccc3)c(C(=O)NNS(=O)(=O)c3ccc(F)cc3)sc2n1 was tested, and the inhibition was 98.1% (active).
In the case of COc1ccc(C(c2nnnn2Cc2cccs2)N2CCN(c3ccccc3)CC2)cc1OC (configuration not stated), the inhibition is reported as 61.5% (active).
For CCCOc1ccc(C2c3c(oc4cc(C)c(C)cc4c3=O)C(=O)N2CCCN2CCOCC2)cc1 (configuration not stated), the inhibition was 90.7% (active).
In the case of Cc1ccccc1CSCCNC(=O)c1ccc(N(C)S(=O)(=O)c2ccccc2)cc1, the inhibition is reported as 94.3% (active).
